Records with an inconclusive call do not appear. Where a call stands in place of a potency, no number is given. Values without a mark were called inactive. The source made the active and inactive calls. The call rests on the fitted dose curve; in most records, active means well fitted inhibition curve with a large enough effect; inconclusive means small, poorly fitted or top-dose-only effect; inactive means no such curve, though single readings can be large or run the other way.
molecular target: Retinaldehyde dehydrogenase 3 (Homo sapiens) (UniProt P47895); assay: qHTS for Inhibitors of the Aldehyde Dehydrogenase Family (ALDH1A3) Primary screen (AID 2061315); settings: ALDH inhibition qHTS; series mostly up to 56 µM

Structure (SMILES) | Potency | activity change, negative = inhibition
N#CC1=C(NC=NCc2ccccc2)Oc2ccc3ccccc3c2C1c1ccccc1 (stereo not given) | inactive | –
CN(CC(F)(F)F)c1nc(NCc2ccc(-c3cccnc3)cc2)c2ccccc2n1 | inactive | –
COCOC1CCC(C(=O)Nc2ccc([S+](=O)([O-])Nc3nccs3)cc2)CC1 (stereo not given) | inactive | –
O=S(=O)(NC1CCCC(NS(=O)(=O)c2c(F)cccc2F)C1)c1ccc2c(c1)OCCO2 (stereo not given) | inactive | –
CC1(C)CCc2cc(S(=O)(=O)N3CCN(S(=O)(=O)c4c(F)cccc4F)CC3)ccc2O1 | inactive | –
COc1cccc(C2c3c(ncn(-c4cccc(C#N)c4)c3=N)Oc3ccc4ccccc4c32)c1 (stereo not given) | inactive | –
CC(=O)NC(c1cc(F)c2cccnc2c1O)C1CC1 (stereo not given) | inactive | –
Cc1cc(C)n2ncc(C(=O)Nc3ccc(C#N)cc3)c2n1 | inactive | –
CS(=O)(=O)c1ccc(C(=O)OCC(=O)N2CCC(Cc3ccccc3)CC2)cc1[N+](=O)[O-] | inactive | –
CCc1cccc(Nc2nn3c(=O)c4ccccc4nc3s2)c1 | inactive | –
CS(=O)(=O)c1ccc(-c2csc(N3CCC(C(N)=O)CC3)n2)cc1 | inactive | –
O=C(CSc1ncnc2sc3c(c12)CCCCC3)NCc1ccco1 | inactive | –
CN(C)[C@@H]1CCN(c2cccc(Nc3nn4c(=O)c5ccccc5nc4s3)c2)C1 | inactive | –
CCOC(=O)c1ccoc1-c1ccc2ncnc(NCc3ccc(C)o3)c2c1 | inactive | –
O=C(OCC#CCSc1nnc(-c2cc3ccccc3cc2O)o1)c1ccc(F)cc1 | inactive | –
Cc1ccccc1S(=O)(=O)N1CCN(S(=O)(=O)c2ccc3c(c2)OCCO3)CC1 | inactive | –
CN1CCN(c2ccc(Nc3nc(-c4ccncc4)nc4ccccc34)cc2F)CC1 | inactive | –
Cc1csc(CNc2ncnc3ccc(-c4ccoc4)cc23)c1 | inactive | –
COc1ccc2nc(-c3cccc(OCc4ccccc4)c3)sc2c1 | inactive | –
C[C@@H]1COCCN1c1cc(C2(S(C)(=O)=O)CC2)nc(-c2cccc3[nH]ccc23)n1 | inactive | –

Structure (SMILES) | Potency | activity change, negative = inhibition
O=S(=O)(c1ccc2c(c1)OCCCO2)N1CCN(S(=O)(=O)c2c(F)cccc2F)CC1 | inactive | –
O=C1CCCC2=C1C(c1[nH]ncc1Br)N=C(Nc1nc3ccccc3o1)N2 (stereo not given) | inactive | –
Cc1cc(C)nc(NC(=S)N2CCN(c3cc(C(F)(F)F)nc(C)n3)CC2)c1 | inactive | –
Cc1ccc(S(=O)(=O)Nc2ccccc2C(=O)Nc2nc(-c3ccccc3)c(C)s2)cc1 | inactive | –
CC(C)Nc1nc(C#N)nc(Nc2ccccc2)n1 | inactive | –
Cc1cccc(-c2ccc3ncnc(NCc4cc(C)cs4)c3c2)c1 | inactive | –
Cc1c(Br)cc(F)c([S+](=O)([O-])N2CCN([S+](=O)([O-])c3ccc4c(c3)OCCO4)CC2)c1F | inactive | –
C/C=C/C=C/C=C/C(=O)O[C@@H]1C=C(CO)[C@](O)(CO)[C@@]2(C)CCCC(C)(C)[C@H]12 | inactive | –
CC(=O)OC1CC2C3(C)CCC(OC(=O)CC(=O)O)C(C)(C)C3CCC2(C)C2(C)CCC(C3(C)CCC(=O)O3)C12 (stereo not given) | inactive | –
Cc1ccc(OCCn2c(CCNC(=O)c3ccc4ccccc4c3)nc3ccccc32)cc1 | inactive | –
CC(=O)O[C@@H]1C[C@]2(C)[C@@]3(CCC4[C@@]5(C)CC[C@H](O[C@@H]6O[C@H](C(=O)O)[C@@H](O)[C@H](O[C@@H]7O[C@H](CO)[C@H](O)[C@H](O)[C@H]7O[C@@H]7O[C@@H](C)[C@H](O)[C@@H](O)[C@H]7O[C@@H]7OC[C@](O)(CO)[C@H]7O)[C@H]6O[C@@H]6O[C@H](CO)[C@H](O)[C@H](O)[C@H]6O)C(C)(C)C5CC[C@]42C)O[C@@H](O)[C@]12C3CC(C)(C)[C@@H](OC(=O)/C=C/c1ccc(O)c(O)c1)[C@@H]2OC(=O)/C=C/c1ccccc1 (stereo not given in full) | – | 17.4% [at 11.2 µM]
CC(=O)Nc1sc2c(c1-c1ncco1)CCNC2 | inactive | –
COC(=O)c1ccc(Nc2nc(-c3ccncc3)nc3ccccc23)cc1OC | inactive | –
Cc1ccc(S(=O)(=O)Nc2cc([N+](=O)[O-])ccc2C(=O)Nc2nc(-c3ccccc3)cs2)cc1 | inactive | –
Cc1cc2c(s1)c1cnn(Cc3cccc([N+](=O)[O-])c3)c(=O)c1n2C | inactive | –
CCC(=O)NC(c1cc(Cl)c2cccnc2c1O)C(C)C (stereo not given) | inactive | –
Cc1cc2c(s1)c1cnn(Cc3c(F)ccc(F)c3Cl)c(=O)c1n2C | inactive | –
CN(C)CCNc1ncnc2ccc(-c3ccc4c(c3)OCO4)cc12 | inactive | –
Cc1cc(N2C(=O)c3ccccc3C2=O)no1 | inactive | –
CC(=O)c1ccc(NC(=O)c2cnn3c(C)cc(C)nc23)cc1 | inactive | –
